From PubChem
aSyn 5UTR act – Activators working through SNCA 5'UTR binding (MLPCN); activity score, % (tested at 7.5 µM), hits read low; alpha-synuclein 5'UTR reporter, activators screen; 7.1% of 300,000 active; in the data active = activity score below about -60%
* = called active by the depositor. These entries were drawn from the full list.

`COc1ccc(/C(N)=N/OC(=O)c2ccc3c(c2)OCO3)cc1` gave aSyn 5UTR act -98*.
COCCCNC(=S)NNC(=O)C1CC1c1ccc(C(C)(C)C)cc1 (stereo not drawn) was read as aSyn 5UTR act -100*.
COc1ccc(-c2csc(Nc3cc(C)ccn3)n2)cc1C was read as aSyn 5UTR act -155*.
`CCSc1n[nH]c(=S)s1` gave aSyn 5UTR act -89*.
COc1cc(SC)ccc1C(=O)Nc1ccccc1 was read as aSyn 5UTR act -184*.
`CCn1c(O)c(N=NC(=O)c2cccs2)c2ccccc21` gave aSyn 5UTR act -67*.
For O=C(Cn1cc(C(F)(F)F)cc(Cl)c1=O)NCc1ccccc1 the results were aSyn 5UTR act -113*.
Screening CCOc1ccccc1NC(=O)Nc1ccc(Cl)cc1 returned aSyn 5UTR act -78*.
CCc1ccc(NC(=O)NCCCN2CCCC2=O)cc1 was read as aSyn 5UTR act -65*.
Cc1cccc(-n2ncc3c(NNC(=O)c4ccco4)ncnc32)c1 was read as aSyn 5UTR act -133*.
`CCOc1cccc(C(=O)NC(=S)Nc2ccc3c(c2)OCCO3)c1` gave aSyn 5UTR act -87*.
Screening COc1ccc(/C=C/c2nnc(NC(C)=O)s2)cc1 returned aSyn 5UTR act -117*.
For O=C(CCCc1c[nH]c2ccccc12)N1CCCCCC1 the results were aSyn 5UTR act -73*.
O=C(c1cc2ccccc2o1)c1nc2c(n1O)CCCCC2 was read as aSyn 5UTR act -73*.
O=C(COC(=O)c1cccs1)Nc1nc(-c2ccccc2)cs1 was read as aSyn 5UTR act -90*.
Screening CN1CCN(C(c2ccc(Cl)cc2)c2cc(Cl)c3cccnc3c2O)CC1 (stereo not drawn) returned aSyn 5UTR act 77.
`Cc1cccc2sc(NC(=O)c3ccc(OCC4CCCO4)cc3)nc12` (stereo not drawn) gave aSyn 5UTR act -144*.
Screening NC(=S)NC(=O)/C=C/c1ccccc1 returned aSyn 5UTR act -111*.
For O=C(NCc1cccnc1)NC1(C(F)(F)F)Oc2ccccc2O1 the results were aSyn 5UTR act -66*.
`COc1ccc(OCc2ccc(C(=O)O)cc2)cc1` gave aSyn 5UTR act -111*.
`c1ccc(CN2CCN(c3cnc4ccccc4n3)CC2)cc1` gave aSyn 5UTR act -208*.
Screening Fc1ccc(-c2csc(N3CCC(c4ccccc4)C3)n2)cc1 (stereo not drawn) returned aSyn 5UTR act -199*.
Screening O/C(=C\c1nc2ccccc2[nH]1)c1cccs1 returned aSyn 5UTR act -200*.
`Cc1cc(/C=C(\C#N)C(=O)NCc2ccco2)c(C)n1C1CCCC1` gave aSyn 5UTR act -137*.
For O=C(COc1ccc(F)cc1Br)NCc1ccccn1 the results were aSyn 5UTR act -88*.
`CC1=NN(c2cccc(C(=O)O)c2)C(=O)/C1=C\C=C/c1ccccc1` gave aSyn 5UTR act -64*.
Screening COc1cccc(Oc2nnnn2-c2ccccc2)c1 returned aSyn 5UTR act -180*.
Screening Cc1cc(/C=C2\Cc3ccccc3C2=O)c(C)n1-c1ccccc1 returned aSyn 5UTR act 52.
For O=C1/C(=C\c2ccccc2)CCc2c1[nH]c1ccccc21 the results were aSyn 5UTR act -121*.
Screening CC(C)c1nc2sc3c(NCc4ccco4)ncnc3c2c2c1COC(C)(C)C2 returned aSyn 5UTR act 71.
Cn1c(N)c(C(=O)Nc2cccc(Cl)c2)c(=O)n(C)c1=O was read as aSyn 5UTR act -76*.
Screening COc1ccccc1C(=O)Nc1nnc(SCC(=O)NCC2CCCO2)s1 (stereo not drawn) returned aSyn 5UTR act -102*.
For Cc1cccc(NC(=O)c2ccc([N+](=O)[O-])s2)n1 the results were aSyn 5UTR act -88*.
`COc1ccc(NC(=O)c2cc(-c3ccccc3)on2)cc1` gave aSyn 5UTR act -77*.
For Cc1ccc(N=C2N=C(N)c3ccccc32)cc1C the results were aSyn 5UTR act -78*.
Screening Cc1ccc(NC(=O)CNCc2cccs2)c(Br)c1 returned aSyn 5UTR act -119*.
Screening Cn1cc(C(=O)N2CCc3ccccc32)cn1 returned aSyn 5UTR act -63*.
Cc1ccc(C(=O)Nc2c3c(nn2C(C)(C)C)CS(=O)(=O)C3)cc1[N+](=O)[O-] was read as aSyn 5UTR act -79*.
For CCC(=O)Nc1nc(C)c(-c2csc(Nc3ccccn3)n2)s1 the results were aSyn 5UTR act -122*.
COc1ccccc1-c1cc(C(=O)N2CCOCC2)no1 was read as aSyn 5UTR act -125*.
CCc1ccc(NC(=O)Nc2cnccn2)cc1 was read as aSyn 5UTR act -104*.
Screening O=C(CSc1cccc[n+]1[O-])c1cc2ccccc2o1 returned aSyn 5UTR act -101*.
`CCCOc1ccc(-c2c(=O)n(OCC(=O)OCC)c3ccccc3[n+]2[O-])cc1` gave aSyn 5UTR act -88*.
Cc1ccc(N2C(=O)c3ccccc3NC2(C(=O)O)c2ccccc2)cc1Cl (stereo not drawn) was read as aSyn 5UTR act -68*.
For O=C(COC(=O)c1ccccc1Nc1ccc(SC(F)F)cc1)NC1CC1 the results were aSyn 5UTR act -100*.
For CN(C)c1ccc(NC(=O)Nc2ccc3c(c2)nnn3C)cc1 the results were aSyn 5UTR act -109*.
For O=C(CN1C(=O)c2ccccc2S1(=O)=O)c1ccccc1F the results were aSyn 5UTR act 82.
`Cc1cc(N)n2ncc(-c3ccc(F)cc3)c2n1` gave aSyn 5UTR act -104*.
`Cc1cc(NCc2ccccn2)n2ncc(-c3ccc(Cl)cc3)c2n1` gave aSyn 5UTR act -97*.
`COc1cc2ccccc2cc1C(=O)Nc1ccc(C)cn1` gave aSyn 5UTR act -87*.
For Cc1nc2ccc(NC(=S)NC3CCCCC3)cc2nc1C the results were aSyn 5UTR act -173*.
`Cc1coc2c1C(=O)C(=O)c1c-2ccc2c(C)cccc12` gave aSyn 5UTR act -64*.
For COc1ccc([C@@H](C)NC(=O)c2ccc3oc(C(C)C)nc3c2)cc1 the results were aSyn 5UTR act -70*.
C(=N\N1CCN(Cc2ccccc2)CC1)/c1ccccc1 was read as aSyn 5UTR act -64*.
CC(C)Cc1cc(C(=O)NCc2ccco2)no1 was read as aSyn 5UTR act -92*.
Screening O=C(NC(=S)NCc1nc2ccccc2[nH]1)c1ccc(F)cc1 returned aSyn 5UTR act -119*.
For O=C(Cc1cc2ccccc2o1)NCc1ccc(F)cc1 the results were aSyn 5UTR act -79*.
C/C(=N/NC(=O)c1ccoc1C)c1ccc(NC(=O)C2CCCC2)cc1 was read as aSyn 5UTR act -121*.
`CCOc1ccc(-c2nc(-c3ccncc3)no2)cc1OCC` gave aSyn 5UTR act -95*.
`CCOC(=O)c1c(CSC(=N)N)n(-c2ccccc2)c2cc(Br)c(OC(C)=O)cc12` gave aSyn 5UTR act -71*.
Screening COc1ccc(-c2noc(-c3ccc(Br)o3)n2)cc1 returned aSyn 5UTR act -212*.
Screening CC(C)Nc1ncnc2c1cnn2-c1ccc(Cl)cc1 returned aSyn 5UTR act 56.
Cc1cc(N2CCOCC2)nc(SCC(=O)c2ccccc2)n1 was read as aSyn 5UTR act -94*.
For COc1cccc(C2=CC(c3ccc(OC)c(OC)c3OC)n3nnnc3N2)c1 (stereo not drawn) the results were aSyn 5UTR act -67*.
